Results reported in PubChem BioAssay (NCATS).
Values joined by “and” are separate entries in the source; they are usually repeats but may differ in a detail not shown here. Identical values can stand only once. Results filed as inconclusive are left out. Active and inactive are the calls of the source. Unless noted, calls come from the whole dose curve; as a rule, active = well fitted curve in the direction sought with a large enough effect; inconclusive = small, poorly fitted or top-dose-only effect, or another doubt; inactive = no such curve, though single readings can be large; an effect the other way counts as inactive or inconclusive.

Legend:
[1] = Cell Viability - HepG2 (AID 433; calls by dose curve;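 note: potency is the fitted concentration of half-maximal effect; cells exposed to compound for 40 hours; potency for ATP loss meaning cytotoxicity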); details: qHTS
How it was run: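 Read-out is luciferase-based quantitation of cellular ATP as a measure of viable HepG2 cells after 40 h treatment at 37 °C. Signal decrease is scaled between DMSO-only and 100 uM tamoxifen controls, with AC50 fitted by the Hill equation.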

[2] = Cellular Toxicity (caspase-3) SHSY5Y (AID 657); details: SH-SY5Y caspase-3 activation; series mostly up to 91.7 µM;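 note: cells exposed to compound for 16 hours at 37 °C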
How it was run: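 qHTS, SH-SY5Y, 1500 cells/well, 5 h pre-incubation 37 °C; compound 16 h 37 °C; Caspase-Glo 3/7 1 h RT; luminescence. Norm.: DMSO = 0, 10 uM staurosporine = 100%. Hill fit → AC50.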

[3] = Cell Viability - LYMP2-001 (AID 921); details: LYMP2-001 lymphoblastoid cell viability; series mostly up to 92.2 µM;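 note: cells exposed to compound for 24 h at 37 °C; nearly all actives have a fitted effect of over 70% in size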; note: potency is the fitted concentration of half-maximal effect
How it was run: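 Steps: seed 2500 lymphoblastoid cells/well; 5 hr, 37 C; add compound; 24 hr, 37 C; CellTiter-Glo reagent, 30 min room temperature; read luminescence. Concentration-response modeled by Hill equation for AC50.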

[4] = Cell Viability - LYMP1-002 - Assay at 16 hr (AID 948); details: LYMP1-002 lymphoblastoid cell viability; series mostly up to 92.2 µM; note: potency is the fitted concentration of half-maximal effect
How it was run: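 Seed 2500 LYMP1-002 cells per well in complete medium and hold 5 hr at 37 C. Add compound across a concentration series and incubate 16 hr at 37 C. Add CellTiter-Glo, wait 30 min at room temperature, read luminescence.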

[5] = MultiTox-Fluor Cytotoxicity Assay - LYMP1-003 - Dead Cells (AID 961); details: LYMP1-003 lymphoblastoid cells, dead-cell protease fluorescence; series mostly up to 92.2 µM; note: nearly all actives have a fitted effect of over 70% in size; note: potency is the fitted concentration of half-maximal effect
How it was run: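 Human lymphoblastoid LYMP1-003 cells (2500/well) were treated with compounds for 16 hr at 37 C in complete medium. Dead-cell protease release was read by bis-AAF-R110 fluorescence (Ex/Em 485/520). AC50 came from Hill fits, normalized to DMSO and 15 uM tetraoctylammonium bromide.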

[6] = Cell Viability - LYMP1-003 - Assay at 40 hr (AID 964); details: LYMP1-003 lymphoblastoid viability; series mostly up to 92.2 µM; note: nearly all actives have a fitted effect of over 60% in size; note: potency is the fitted concentration of half-maximal effect
How it was run: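 Acute toxicity is scored as a concentration-dependent loss of intracellular ATP in LYMP1-003 cells (2500/well, complete medium) after 40 hr at 37 C, measured by CellTiter-Glo luminescence; AC50 values derive from standard Hill modelling.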

[7] = Cell Viability - LYMP2-009 (AID 968); details: LYMP2-009 lymphoblastoid cell viability; series mostly up to 92.2 µM;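 note: cells exposed to compound for 24 h at 37 °C; nearly all actives have a fitted effect of over 55% in size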; note: potency is the fitted concentration of half-maximal effect
[8] = Cell Viability - LYMP2-011 (AID 969); details: LYMP2-011 lymphoblastoid cells viability; series mostly up to 92.2 µM; note: nearly all actives have a fitted effect of over 60% in size; note: potency is the fitted concentration of half-maximal effect
How it was run: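 Cells seeded at 2500 per well rest 5 hr before compound addition, then incubate 24 hr at 37 C. CellTiter-Glo reagent is added for 30 min at room temperature before luminescence detection.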

[9] = Cell Viability - LYMP2-017 (AID 972); details: LYMP2-017 lymphoblastoid cell viability; series mostly up to 92.2 µM; note: nearly all actives have a fitted effect of over 55% in size; note: potency is the fitted concentration of half-maximal effect
How it was run: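 In this qHTS format, lymphoblastoid cells in complete medium receive test compound for a day at 37 C before ATP content is quantified by luciferase luminescence. Reported AC50 figures come from standard Hill-equation curve fitting.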

[10] = Cell Viability - LYMP2-021 (AID 974); details: LYMP2-021 lymphoblastoid cells viability; series mostly up to 92.2 µM;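 note: compound exposure lasts 24 hours at 37 °C; nearly all actives have a fitted effect of over 55% in size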; note: potency is the fitted concentration of half-maximal effect
How it was run: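 In qHTS format, compounds are tested against 2500 lymphoblastoid cells per well for 24 h; viable cell number is inferred from ATP-driven luciferase light, and Hill-equation fitting yields AC50 values.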

[11] = Cell Viability - LYMP2-023 (AID 975); details: LYMP2-023 lymphoblastoid cell viability; series mostly up to 92.2 µM; note: nearly all actives have a fitted effect of over 55% in size; note: potency is the fitted concentration of half-maximal effect
How it was run: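 In this qHTS, ATP-based luciferase luminescence (CellTiter-Glo) is quantified in human lymphoblastoid cells after 24 hr compound treatment at 37 C; tetraoctylammonium bromide serves as positive control. Concentration-response curves are Hill-fitted to give AC50.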

[12] = Cell Viability - LYMP2-025 (AID 976); details: LYMP2-025 lymphoblastoid cell viability; series mostly up to 92.2 µM;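 note: cells exposed to compound for 24 h at 37 °C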; note: potency is the fitted concentration of half-maximal effect
How it was run: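 Luminescent ATP readout after 24 hr treatment of a human lymphoblastoid line (LYMP2-025, 2500 cells/well, 37 C). Reagent developed 30 min at room temperature; AC50 fitted with the Hill equation.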

[13] = Cell Viability - LYMP2-007 (AID 979); details: LYMP2-007 lymphoblastoid cell viability; series mostly up to 92.2 µM;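 note: cells exposed to compound for 24 h before reading; nearly all actives have a fitted effect of over 60% in size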; note: potency is the fitted concentration of half-maximal effect
How it was run: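 Measured via luciferase-based ATP quantitation: lymphoblastoid cells, 24 hr compound exposure at 37 C, AC50 from Hill fits.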

[14] = Cell Viability - LYMP2-012 (AID 982); details: LYMP2-012 lymphoblastoid cell viability qHTS; series mostly up to 92.2 µM; note: potency is the fitted concentration of half-maximal effect
[15] = Cell Viability - LYMP2-020 (AID 986); details: series mostly up to 92.2 µM; note: potency is the fitted concentration of half-maximal effect
How it was run: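 Cells at 2500 per well receive a 24 hr compound exposure at 37 C. Viability is measured as ATP-dependent luciferase luminescence, with AC50 modeled from qHTS concentration-response curves.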

[16] = Cell Viability - LYMP1-002 - Assay at 24 hr (AID 993); details: LYMP1-002 lymphoblastoid cells viability; series mostly up to 92.2 µM; note: potency is the fitted concentration of half-maximal effect
How it was run: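 Viability was judged from intracellular ATP using a luciferase read-out, following a 24-hour compound incubation at 37 C of lymphoblastoid cells seeded at 2500 per well. Concentration-response data were fitted to the Hill equation for AC50.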

[17] = qHTS assay for small molecule disruptors of the mitochondrial membrane potential - 5 hr assay (AID 651755; calls by dose curve; note: nearly all actives have a fitted effect of over 40% in size; note: potency is the fitted concentration of half-maximal effect); details: JC-1-type ratio dye; series mostly up to 92.2 µM
How it was run: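 Seed HepG2 overnight, add compound, incubate 5 hr at 37C and 5% CO2, stain 30 min with Mito-MPS, then measure monomer (490/535 nm) and aggregate (540/590 nm) fluorescence.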

[18] = Cellular Toxicity (caspase-3) NIH 3T3 (AID 666); details: NIH 3T3 caspase-3 activation, apoptosis/toxicity, 0% DMSO, 100% is 100 µM tamoxifen; series mostly up to 92.2 µM;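 note: caspase signal read after 16 h compound exposure; 0% = DMSO basal and 100% = 100 µM tamoxifen stimulation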
How it was run: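 Activity: caspase-3/7 induction, NIH 3T3 cells, 16 hr treatment at 37°C, luminescent Caspase-Glo detection; AC50 via Hill equation.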

[19] = target: Peroxisome proliferator-activated receptor alpha (Homo sapiens) (UniProt Q07869); assay: qHTS assay for small molecule agonists of the peroxisome proliferator-activated receptor alpha (PPARalpha) signaling pathway (AID 651778); details: PathHunter PPARalpha complementation, chemiluminescence, 6 h; max response: hits give high values; note: % of control where 0% means no effect
Peroxisome proliferator-activated receptor alpha (Homo sapiens), sequence (Q07869 whole entry, looked up): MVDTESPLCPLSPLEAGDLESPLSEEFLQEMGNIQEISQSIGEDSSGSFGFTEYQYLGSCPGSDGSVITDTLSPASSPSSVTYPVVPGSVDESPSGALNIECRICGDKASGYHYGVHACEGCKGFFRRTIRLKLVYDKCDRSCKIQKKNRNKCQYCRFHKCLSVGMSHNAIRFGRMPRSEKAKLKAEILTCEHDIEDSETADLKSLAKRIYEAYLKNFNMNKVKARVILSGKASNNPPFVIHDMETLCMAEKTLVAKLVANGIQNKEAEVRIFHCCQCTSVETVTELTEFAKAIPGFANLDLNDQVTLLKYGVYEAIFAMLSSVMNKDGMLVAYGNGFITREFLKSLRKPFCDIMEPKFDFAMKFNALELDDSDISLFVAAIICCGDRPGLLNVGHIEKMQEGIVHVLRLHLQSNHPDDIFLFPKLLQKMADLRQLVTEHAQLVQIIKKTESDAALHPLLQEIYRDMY
How it was run: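 Cells plated at 2,000/well and held overnight at 37 C, 5% CO2, then compound added by pin tool for 6 hr; after PathHunter detection reagent and 60 min at room temperature, chemiluminescence from enzyme complementation was read.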

[20] = qHTS assay for small molecule agonists of the antioxidant response element (ARE) signaling pathway measured by Nrf2-dependant transcriptional activity (AID 720636; active = well fitted curve in the direction sought with a large enough effect in the repeat runs; an effect the other way counts as inactive or inconclusive;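 note: HepG2 cells with an ARE-driven luciferase reporter; % of control where 0% means no effect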); details: ARE-luc HepG2, Nrf2 luciferase reporter, 16 h; series mostly up to 92.4 µM
How it was run: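 Attachment 6 hr at 37 C, then compound versus DMSO vehicle for 16 hr in ARE-luc HepG2 cells (1% dialyzed FBS); luminescence recorded 30 min after ONE-Glo addition at room temperature.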

Nc1ccccc1C(=O)OCCc1ccccc1
inactive: Potency [1] > 92 µM | Potency [2] | Potency [3] | Potency [4] | Potency [5] | Potency [6] | Potency [7] | Potency [8] | Potency [9] | Potency [10] | Potency [11] | Potency [12] | Potency [13] | Potency [14] | Potency [15] | Potency [16] | Potency [17]

FC(F)(F)c1ccc(Cl)cc1
inactive: Potency [1] > 92 µM | Potency [2] | outcome [18] | Potency [3] | Potency [4] | Potency [5] | Potency [6] | Potency [7] | Potency [8] | Potency [9] | Potency [10] | Potency [11] | Potency [12] | Potency [13] | Potency [14] | Potency [15] | Potency [16] | Potency [17] | max response [19] 1.19% and -0.788% | Potency [20]

[CH3][Hg][Cl]
inactive: max response [19] -12.7%
active: Potency [1] 31.7 µM | Potency [3] 1.58 µM | Potency [4] 39.8 µM | Potency [6] 50.1 µM | Potency [7] 5.01 µM | Potency [8] 3.98 µM | Potency [9] 3.16 µM | Potency [10] 3.16 µM | Potency [11] 5.01 µM | Potency [12] 7.94 µM | Potency [13] 3.98 µM | Potency [14] 3.16 µM | Potency [15] 2.51 µM | Potency [16] 39.8 µM | Potency [17] 66.8 µM

C[C@@H]1CC[C@@]2(OC1)O[C@H]1[C@@H](O)[C@H]3[C@@H]4CC[C@H]5C[C@@H](O[C@@H]6O[C@H](CO)[C@H](O[C@@H]7O[C@H](CO)[C@@H](O)[C@H](O[C@@H]8OC[C@@H](O)[C@H](O)[C@H]8O)[C@H]7O[C@@H]7O[C@H](CO)[C@@H](O)[C@H](O[C@@H]8O[C@H](CO)[C@@H](O)[C@H](O)[C@H]8O)[C@H]7O)[C@H](O)[C@H]6O)[C@H](O)C[C@]5(C)[C@H]4CC[C@]3(C)[C@H]1[C@@H]2C
active: Potency [1] 11.9 µM | Potency [3] 10 µM | Potency [4] 10 µM | Potency [5] 10 µM | Potency [6] 7.94 µM | Potency [7] 12.6 µM | Potency [8] 20 µM | Potency [9] 25.1 µM | Potency [10] 15.8 µM | Potency [11] 25.1 µM | Potency [12] 25.1 µM | Potency [13] 25.1 µM | Potency [14] 15.8 µM | Potency [15] 12.6 µM | Potency [16] 7.94 µM | Potency [17] 26.6 µM
inactive: Potency [2] | outcome [18] | Potency [20]

O=[N+]([O-])c1ccccc1Cl
inactive: Potency [1] > 92 µM | Potency [20]

CCCCCCCCn1sccc1=O
inactive: Potency [2] | outcome [18] | Potency [17] | max response [19] -5.93% and -2.13%
active: Potency [3] 2 µM | Potency [4] 15.8 µM | Potency [5] 7.94 µM | Potency [6] 25.1 µM | Potency [7] 5.01 µM | Potency [8] 6.31 µM | Potency [9] 3.98 µM | Potency [10] 3.98 µM | Potency [11] 6.31 µM | Potency [12] 6.31 µM | Potency [13] 2.51 µM | Potency [14] 3.98 µM | Potency [15] 3.98 µM | Potency [16] 12.6 µM
